# Values quoted from earlier work as cited in PubChem BioAssay AID977608.
# Screen size: about 4,300 compounds; about 4,300 (100%) were called active. No cut-off is given here; in the data, nearly all actives have IC50 up to about 1400 µM. The set was probably picked from earlier hits. The list shows a part of the results.
# Assay: literature IC50 values for PDB complexes, PDB-derived complexes (AID 977608)
# Settings: PDB protein-ligand complexes
smiles,measurement,setting,value
Cn1ncnc1[C@H]1c2n[nH]c(=O)c3cc(F)cc(c23)N[C@@H]1c1ccc(F)cc1,IC50,"protein: Poly [ADP-ribose] polymerase 1 PARP1, PDB entry 4pjt",0.00057 µM (active)
Nc1nc(Nc2cccc(S(N)(=O)=O)c2)sc1C(=O)c1ccccc1,IC50,"protein: Cyclin-dependent kinase 2, PDB entry 3rni",6.7 µM (active)
NC(=O)c1sc(Nc2ccccc2)nc1N,IC50,"protein: Cyclin-dependent kinase 2, PDB entry 3rzb",100 µM (active)
CS(=O)(=O)c1ccc(C(=O)Nc2cccc(-c3cn4ccnc4c(Nc4ccc(C(=O)N5CCOCC5)cc4)n3)c2)cc1,IC50,"protein: Tyrosine-protein kinase BTK, PDB entry 4ot6",1.2 µM (active)
O=C(Nc1ccc2[nH]nc(-c3ccncc3)c2c1)[C@@H]1CCN(CC(=O)N2CCN(c3ccc(-c4ncccn4)cc3)CC2)C1,IC50,"protein: Haspin, PDB entry 4qtc",0.398 µM (active)
same,IC50,"protein: Mitogen-activated protein kinase 8 JNK1, PDB entry 4qtd",1.08 µM (active)
O=C1NC(=Nc2ccccc2)N=C1Cc1ccc2c(c1)OCO2,IC50,"protein: Serine/threonine-protein kinase pim-1, PDB entry 4gw8",0.88 µM (active)
C/C=C\CCC[C@H](C(=O)N1CCC[C@H]1C(=O)OC)N(C)C(=O)[C@H](C)NC(=O)[C@H](CC(C)C)NC(=O)C[C@H](O)[C@H](Cc1ccccc1)NC(=O)c1cc(NS(C)(=O)=O)cc(C(=O)N[C@H](C)c2ccccc2)c1,IC50,"protein: Beta-secretase 1 (K75A,E77A mutation), PDB entry 4dvf",0.128 µM (active)
O=C(O)c1cc2ccccc2o1,IC50,"protein: Adenylate cyclase type 10 hsolAC, PDB entry 4oyp",1000 µM (active)
CCc1nc(N)nc(N)c1-c1ccc2c(c1)N(CCNC(C)=O)C(=O)C(C)(C)O2,IC50,"protein: human Renin, PDB entry 2g1r",0.02 µM (active)
C[C@H](N[C@@H](CCc1ccccc1)C(=O)O)C(=O)N1CC=C[C@H]1C(=O)O,IC50,"protein: HUMAN TESTICULAR ANGIOTENSIN I-CONVERTING ENZYME, PDB entry 1uze",0.00127 µM (active)
NC[C@@](O)(c1ccc(Cl)cc1)c1ccc(-c2cn[nH]c2)cc1,IC50,"protein: CAMP-DEPENDENT PROTEIN KINASE CATALYTIC SUBUNIT ALPHA, PDB entry 4axa",0.01 µM (active)
NC1NC(=O)c2[nH]cnc2N1 (stereo not given),IC50,"protein: human Purine nucleoside phosphorylase, PDB entry 1v2h",5 µM (active)
CO[C@@H]([C@@H]1O[C@H](C(=O)O)C[C@H](NC(N)N)[C@H]1NC(C)=O)[C@H](O)CO,IC50,"protein: Neuraminidase, PDB entry 4mwu",0.00324 µM (active)
same,IC50,"protein: Neuraminidase, PDB entry 4mwy",0.0896 µM (active)
CC(=O)N[C@H]1[C@H]([C@H](O)[C@H](O)CO)O[C@@H](C(=O)O)C[C@@H]1NC(N)N,IC50,"protein: Neuraminidase, PDB entry 4mwr",0.00041 µM (active)
same,IC50,"protein: Neuraminidase, PDB entry 4mwx",0.0757 µM (active)
CO[C@@H]([C@@H]1OC(C(=O)O)=C[C@H](NC(N)N)[C@H]1NC(C)=O)[C@H](O)CO,IC50,"protein: Neuraminidase, PDB entry 4hzw",0.00131 µM (active)
CC(C)[C@H](NC(=O)CCc1ccccc1)[P+](O)(O)C[C@@H](CCCCCN)C(=O)O,IC50,"protein: Carboxypeptidase B, PDB entry 3wc7",0.0055 µM (active)
Nc1[nH]c2c(=O)n3cnc2[n+]1[C@@H]1O[C@H](CO[P+](O)(O)O[P+](O)(O)OC[C@H]2O[C@@H]3[C@H](O)[C@@H]2O)[C@@H](O)[C@H]1O,IC50,"protein: ADP-ribosyl cyclase 1, PDB entry 3u4h",56 µM (active)
Nc1c2ncn3c2nc[n+]1[C@@H]1C[C@H](CO[P+](O)(O)O[P+](O)(O)OC[C@H]2O[C@@H]3[C@H](O)[C@@H]2O)[C@@H](O)[C@H]1O,IC50,"protein: ADP-ribosyl cyclase 1, PDB entry 3u4i",129 µM (active)
C/C(=C\CO[P+](O)(O)O[P+](O)(O)O)CS,IC50,"protein: 4-hydroxy-3-methylbut-2-enyl diphosphate reductase, PDB entry 4h4e",0.21 µM (active)
C/C(=C\CO[P+](O)(O)O[P+](O)(O)O)CN,IC50,"protein: 4-hydroxy-3-methylbut-2-enyl diphosphate reductase, PDB entry 4h4d",0.15 µM (active)
C[C@]1(c2cc(NC(=O)c3ccc(C#N)cn3)ccc2F)NC(N)O[C@H](C(F)(F)F)[C@@H]1F (stereo not given in full),IC50,"protein: Beta-secretase 1, PDB entry 4j1k",0.013 µM (active)
C[C@]1(c2cc(NC(=O)c3ccc(C#N)cn3)ccc2F)NC(N)O[C@@H](C(F)(F)F)[C@@H]1F (stereo not given in full),IC50,"protein: Beta-secretase 1, PDB entry 4j1i",0.04 µM (active)
O=C(CCc1cc(C(=O)c2cccc(F)c2)c[nH]1)C[C@@H](O)C(=O)O,IC50,"protein: DNA nucleotidylexotransferase, Tdt core, PDB entry 4iqt",0.78 µM (active)
CC(=O)O[C@]1(C(C)=O)CC[C@H]2[C@@H]3CCC4=CC(=O)CCC4=C3[C@@H](c3ccc(N(C)C)cc3)C[C@@]21C,IC50,"protein: Progesterone receptor, PDB entry 4oar",3.8e-05 µM (active)
CC(C)C1=CC2=CC(=O)[C@H]3C(C)(C)CCC[C@]3(C)C2=C(O)C1=O,IC50,"protein: Farnesyl pyrophosphate synthase HsFPPS-11, PDB entry 4p0x",1.2 µM (active)
O=C1N=CN2NC(Sc3ccc(F)cc3F)=CC=C2C1c1c(Cl)cccc1Cl (stereo not given),IC50,"protein: human p38 kinase, Mitogen-activated protein kinase 14, MAPK14, PDB entry 3fc1",0.01 µM (active)
CCCNc1nc(N)c(C(O)c2cccc([N+](=O)[O-])c2)s1 (stereo not given),IC50,"protein: Cyclin-dependent kinase 2, PDB entry 3r8v",2.9 µM (active)
CCCNc1nc(N)c(C(O)c2ccccn2)s1 (stereo not given),IC50,"protein: Cyclin-dependent kinase 2, PDB entry 3s0o",33 µM (active)
CCCNc1nc(N)c(C(O)c2cccnc2)s1 (stereo not given),IC50,"protein: Cyclin-dependent kinase 2, PDB entry 3qtq",3.1 µM (active)
CC(C)Nc1nc(N)c(C(O)c2cccnc2)s1 (stereo not given),IC50,"protein: Cyclin-dependent kinase 2, PDB entry 3rk9",0.52 µM (active)
CCCNc1nc(N)c(C(O)c2ccc3ccccc3c2)s1 (stereo not given),IC50,"protein: Cyclin-dependent kinase 2, PDB entry 3r8u",5 µM (active)
CCCNc1nc(N)c(C(O)c2ccncc2)s1 (stereo not given),IC50,"protein: Cyclin-dependent kinase 2, PDB entry 3r8z",49 µM (active)
COc1cc2nccc(Oc3ccc4oc(Nc5ccc(Cl)cc5)nc4c3)c2cc1OC,IC50,"protein: ALK tyrosine kinase receptor (C1097S, R1275Q mutation), PDB entry 4fny",0.016 µM (active)
CC(=O)Nc1cccc(-c2ccn([C@@H](Cc3cc[n+]([O-])cc3)c3ccc(OC(F)F)c(OCC4CC4)c3)n2)c1,IC50,"protein: cAMP-specific 3',5'-cyclic phosphodiesterase 4D, PDB entry 3v9b",0.0005 µM (active)
CN1C2=C(NC[C@@H]1CNc1ccc(C(=O)N[C@@H](CCC(=O)N[C@@H](CCC(=O)O)C(=O)O)C(=O)O)cc1)NC(N)=NC2O (stereo not given in full),IC50,"protein: Cyclic AMP-GMP synthase DncV (deletion mutant D-loop), PDB entry 4u0n",1.69 µM (active)
CN1C2C(=NC[C@@H]1CNc1ccc(C(=O)N[C@@H](CCC(=O)N[C@@H](CCC(=O)O)C(=O)O)C(=O)O)cc1)NC(N)=NC2O (stereo not given in full),IC50,"protein: Cyclic AMP-GMP synthase DncV (D193N mutant), PDB entry 4u0m",1.69 µM (active)
same,IC50,"protein: Cyclic AMP-GMP synthase DncV, PDB entry 4u03",1.69 µM (active)
